# Measured values: PubChem BioAssay
# Residues, ends and D or L forms follow the SMILES beside them. *: point of attachment. Cbz = O=C(OCc1ccccc1)*; CH2Cl = ClC*
# Experiments:
# [1] = target: Tumor necrosis factor receptor superfamily member 10B (Homo sapiens) (UniProt O14763); experiment: viability loss of caspase-8 NB7 cells with TRAIL – with/without TRAIL, luminescence panel, confirmation (AID 651596); details: NB7 neuroblastoma + caspase-8, TRAIL sensitization, NB7 Caspase-8, with TRAIL, mean of runs, at 10 µM, stronger effect = higher value
# [2] = as above; details: NB7 neuroblastoma + caspase-8, without TRAIL, NB7 Caspase-8, without TRAIL, mean of runs, at 10 µM
# Chain of Tumor necrosis factor receptor superfamily member 10B (Homo sapiens) (O14763 whole entry, looked up): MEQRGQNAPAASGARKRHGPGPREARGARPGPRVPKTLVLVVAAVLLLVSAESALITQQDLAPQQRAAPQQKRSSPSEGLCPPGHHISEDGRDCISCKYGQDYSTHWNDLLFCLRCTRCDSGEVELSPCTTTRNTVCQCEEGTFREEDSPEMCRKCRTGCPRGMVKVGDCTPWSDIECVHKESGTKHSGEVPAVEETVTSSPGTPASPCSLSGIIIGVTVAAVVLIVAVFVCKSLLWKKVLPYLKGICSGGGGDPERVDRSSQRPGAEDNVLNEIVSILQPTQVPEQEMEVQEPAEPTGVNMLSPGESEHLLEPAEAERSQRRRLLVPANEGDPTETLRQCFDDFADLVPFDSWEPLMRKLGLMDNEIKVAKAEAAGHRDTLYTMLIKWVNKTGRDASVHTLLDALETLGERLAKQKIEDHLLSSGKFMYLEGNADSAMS
SMILES,activity [1] [%],activity [2] [%]
COC(=O)c1ccc2nc(-c3ccc4c(c3)OCO4)cn2c1,74.5,76
O=C(CSc1nnc(-c2ccc(Br)cc2)o1)Nc1cccc(C(=O)O)c1,60.1,68.1
COc1ccc(-c2cn3ccccc3n2)cc1,88,87.1
Cc1ccc(C(=O)Nc2ccc(Cl)cc2C)c(Cl)c1,56.7,39.9
Cc1ccsc1C(=O)Nc1nc2ccccc2[nH]1,82,85.7
CSc1ccc(/C=N/NC(=O)c2cccc(O)c2)cc1,78.8,71
O=C(NCCN1C(=O)S/C(=C\c2ccc(Cl)c([N+](=O)[O-])c2)C1=O)C1=COCCO1,63.1,72.9
Cn1c(C(=O)NCCC2=CCCCC2)cc2c(=O)n3ccccc3nc21,59.6,57.7
Oc1ccc(-c2nnc(SCC3CCCCC3)o2)cc1,70.1,84.3
COc1ccc(NC(=O)c2cc(-c3ccncc3)nc3ccc(Br)cc23)cc1OC,4.8,51.5
O=[N+]([O-])c1cc(S(=O)(=O)C(F)(F)F)ccc1Sc1nc2ccccc2[nH]1,33.1,94.2
C=CCNC(=O)c1ccc2c3n(nc2c1)-c1ccccc1CO3,89.8,90.5
Cc1ccccc1-n1nnnc1Sc1nnnn1-c1ccccc1,46.1,91.3
CCCCN(CC)S(=O)(=O)c1ccc(C(=O)N=c2sc3cc(NC(C)=O)ccc3n2C)cc1,20.9,53.8
CCCCn1c(=O)[nH]c(=O)c2c1nc(Cn1ncc(Cl)c(Cl)c1=O)n2CCC,98.7,99
COc1ccc(OC)c(NC(=O)c2cc(-c3cc(Cl)ccc3O)n[nH]2)c1,33.7,34.1
CNC(=S)N1N=C(c2ccccc2)CC1c1ccc(Br)cc1 (centres undefined),-12.4,-42.7
O=C(NC(=S)Nc1ccc(Cl)cn1)c1cccs1,79.4,76.3
O=C(Nc1ccccn1)c1sc2cccc(F)c2c1Cl,82.7,76.6
Cc1cc(N)n2nc(-c3ccccc3)cc2n1,77.2,68.2
COC(=O)c1c(NC(=O)c2nc3ccccc3s2)sc2c1CC(C)(C)NC2(C)C,87.8,98.3

SMILES,activity [1] [%],activity [2] [%]
Cc1nn(-c2ccccc2)c(Cl)c1/C=N/NC(=O)c1[nH]ncc1Br,83.7,71.9
COC(=O)c1ccccc1NC(=O)c1cc(-c2ccc(O)cc2)on1,15.1,27.9
COC(=O)c1c(NC(=O)COc2ccc(Cl)cc2Cl)sc2c1CC(C)(C)NC2(C)C,98.7,99.3
CC(C)(C)C(=O)N1CCc2cc(-c3csc(N)n3)ccc21,91.8,88.1
CC(C)CC(NC(=O)OCc1ccccc1)C(=O)NC(Cc1ccccc1)C(=O)CCl (stereo not drawn) (Cbz-Leu-Phe-CH2Cl; configuration not given here),62.3,98
COc1ccc(C(=O)Nc2nnc(SCC(=O)NCc3ccco3)s2)c(OC)c1,65.7,61.2
Cc1ccc(NC(=O)CSc2nn(-c3ccccc3)c(=S)s2)cc1S(=O)(=O)N(C)C,22.1,17.6
CCCC(=O)Nc1ccc(C(=O)N/N=C/c2ccc[nH]2)cc1,98.5,97.8
O=S(=O)(c1ccc(Br)cc1)N1CCN(c2ccc3nnc(-c4ccccc4)n3n2)CC1,76.2,64.3
CCOc1cc(NC2CS(=O)(=O)CC2O)c(OCC)cc1NC(=O)c1ccccc1 (centres undefined),-26.1,-33.2
Cc1cccc2sc(NNC(=O)c3ccc(S(=O)(=O)N4CC(C)CC(C)C4)cc3)nc12 (centres undefined),55.6,49.8
CCn1cc(/C=C/C(=O)c2ccc(O)cc2)c(C)n1,63.8,57.5
CCOc1ccc(OCC)c(NC(=O)C2CCN(c3nn4c(=O)cc(C)nc4s3)CC2)c1,82,81.3
O=C(/C=C/c1ccccc1)Nc1ccc2c(c1)C(=O)NC2=O,14.6,19.9
O=C(CCl)N1CCCC1c1ccc2c(c1)OCCO2 (centres undefined),95.6,97.8
O=C1c2ccccc2NC(c2ccccc2)N1/N=C/c1ccccc1 (centres undefined),52.5,40.1
Cc1cc(C)cc(NS(=O)(=O)c2ccc3c(c2)c(=O)n(C)c(=O)n3C)c1,79,82.2
Cn1c(-c2ccccc2)c(C(=O)CCl)c2ccccc21,99.2,99.2
O=c1[nH]c(/C=C/c2ccccc2F)nc2ccccc12,86.9,86.8
C(=C\c1nc2ccccc2[nH]1)/c1ccccc1,93.8,93.6
CS(=O)(=O)Nc1cccc(NC(=O)C2Cc3c(-c4ccco4)ccnc3O2)c1 (centres undefined),35.7,27.8
